Assay outcomes (PubChem)
This is a sample that favours compounds with a hit; in the whole collection about 2.9% have one here.
TRPML1 inh: blocks the human TRPML1 channel; Q9GZU1; TRPML1-inducible cells, Ca2+ dye fluorescence, FDSS; stronger effect = lower value; inhibition of EC80 agonist-evoked calcium signal; activity change, negative = inhibition, % (concentration not given with the values); actives 0.02% (n = 390,000); AID 624415; in the data active means activity change below about -50%; inconclusive means between about -30% and that limit;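 further: stimulus is agonist 54-4 at its EC80 concentration; on the % scale 0 is the no-effect control and ±100 the full control effect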
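TRPML1-DL cells, Tet-induced overnight (~16 h, 37 °C) at 1,500 cells/well, were loaded with Ca8 no-wash dye plus quencher for 45-90 min at room temperature. Compounds were pinned during FDSS kinetic reading; agonist 54-4 at EC80 (4 uM final) then added.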
DRD3 agonist: activates the human D3 dopamine receptor | P35462 | D3R DiscoveRx beta-arrestin cells, luminescence, 90 min | max activation, % | actives 0.58% (n = 410,000) | AID 652048; in the data active means max activation above about 30%; further: 0% is about no effect
Target sequence (P35462 whole entry, looked up): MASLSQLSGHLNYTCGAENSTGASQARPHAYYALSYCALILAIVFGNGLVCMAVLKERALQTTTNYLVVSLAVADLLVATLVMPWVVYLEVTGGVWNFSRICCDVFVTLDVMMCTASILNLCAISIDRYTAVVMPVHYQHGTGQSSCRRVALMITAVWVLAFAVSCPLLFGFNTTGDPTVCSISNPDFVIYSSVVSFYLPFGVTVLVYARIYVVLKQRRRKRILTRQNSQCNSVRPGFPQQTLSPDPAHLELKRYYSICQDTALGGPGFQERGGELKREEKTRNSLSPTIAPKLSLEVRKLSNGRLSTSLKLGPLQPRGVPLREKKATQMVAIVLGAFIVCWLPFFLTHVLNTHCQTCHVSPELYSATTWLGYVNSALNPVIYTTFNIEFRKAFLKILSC
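Cells at 1500/well, incubated overnight, then treated with pinned compounds (dopamine as control) for 90 min at 37 degrees C. DiscoveRx reagent added for 30 - 60 minutes at room temperature; luminescence read.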
DRD3 antagonist: D3 dopamine receptor (human) antagonism. P35462. D3R cells, DiscoveRx beta-arrestin luminescence, antagonist mode; stronger effect = lower value. max response, negative = inhibition, %. actives 2.5% (n = 360,000); in the data active means max response below about -50%; inconclusive means no clear call, values can overlap the other calls; further: on the % scale 0 is the no-effect control and ±100 the full control effect
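Cells expressing the human receptor were seeded at 1500 cells/well, incubated overnight at 37 degrees C in 5% CO2, then exposed to library compounds with dopamine controls for 90 minutes at 37 degrees C before luminescent detection.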
TRPML1 agonist: agonists of human TRPML1 channel; actives 0.12% (n = 410,000); TRPML1-expressing cells, Ca2+ dye fluorescence, FDSS; AID 624414; activation, % (test concentration not listed); in the data active means activation above about 50%; inconclusive means mostly about 30% to 49%; further: 0% is about no effect
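Cells: TRPML1-DL, 1X Tet inducer, ~16 h at 37 degrees C/5% CO2. Dye: ABD Ca8 no-wash + quencher, 45-90 min RT. Read: 10 s baseline, compound add, 110 s agonist phase; 54-4 EC80 (4uM final), 110 s antagonist phase.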
Starred values were filed as active, the others as inactive; ? = inconclusive; . = not tested or not shown.

SMILES	TRPML1 inh	DRD3 agonist	DRD3 antagonist	TRPML1 agonist
COc1ccc(C(=O)C2CCCN(Cc3ccc(C)s3)C2)c(OC)c1 (stereo not given)	11	-16	-69*	1
COc1cc(CC(C)N)c(OC)cc1Br (stereo not given)	.	-12	.	.
O=C(O)[C@H](O)[C@@H](O)C(=O)O	.	-8	-28	.
CC(Cc1ccccc1Sc1ccc(O)cc1)N(C)C (stereo not given)	-19	-15	-52*	0
O=C(N/N=C/c1c(O)n(CCC2=CCCCC2)c(=O)[nH]c1=O)c1ccccc1	0	-5	-68*	1
CCCCCc1cc(O)c2c(c1)OC(C)(C)[C@@H]1CCC(C)=C[C@@H]21	.	8	.	.
C[n+]1c(-c2ccccc2)cc(CCCCc2cc(-c3ccccc3)[n+](C)c(-c3ccccc3)c2)cc1-c1ccccc1	5	-22	-73*	0
CCN(CC)C(=O)c1ccc(NC(=O)c2cccc(C(F)(F)F)c2)cc1	7	-15	-24	0
COc1ccc(C(CNC(=O)Cc2ccc(Cl)c(Cl)c2)N2CCCCC2)cc1 (stereo not given)	22	-34	-67*	0
CCN(CC)C(=O)N[C@H]1C[C@@H]2c3cccc4[nH]cc(c34)C[C@H]2N(C)C1	-17	79*	-4	1
Cc1ccc(CNC(=O)CCCn2c(=O)c3sccc3n(CC(=O)Nc3c(C)cccc3C)c2=O)cc1	-11	4	.	0
Nc1ccccc1N=Cc1c(O)n(CCC2=CCCCC2)c(=O)[nH]c1=O	-15	-10	-87*	0
C[C@]12CC[C@H](O)C[C@H]1CCC1C2CC[C@]2(C)[C@@H](c3ccc(=O)oc3)C[C@H]3O[C@]132 (stereo not given in full)	.	.	.	1
S=C(SSC(=S)N1CCCCC1)N1CCCCC1	.	-21	.	.
COc1ccc(CC(=O)N(CCN(C)C)CC2CCCN(Cc3ccccc3F)C2)cc1 (stereo not given)	-18	-9	-6	0
O=C(Nc1ccc2c(c1)OCO2)c1cccn(Cc2ccccc2)c1=O	8	-2	.	-1
CSc1ccc(CN2CCN(Cc3ccccc3Cl)CC2)cc1	5	-2	-97*	2
O=C1NCN(c2ccccc2)C12CCN(C(c1cccc3ccccc13)c1nnnn1C1CCCCC1)CC2 (stereo not given)	.	-12	-70*	0
CC(C)=CCN1CC[C@@]2(C)c3cc(O)ccc3C[C@@H]1C2C (stereo not given in full)	12	-48	-58*	0
O=c1[nH]c(=S)n(Cc2ccco2)c(O)c1C=NCc1cccs1	4	-4	-70*	-1
O=C(c1ccccc1)C(CN1CCCC1)c1ccccc1 (stereo not given)	-9	-9	-56*	2
NNc1ccccc1	.	-17	.	.
COc1ccc(Cl)cc1C(=O)C1CCCN(Cc2cnc(C)s2)C1 (stereo not given)	14	-8	-56*	2
Cc1ccccc1Cn1cccc(C(=O)Nc2cc(Cl)ccc2C#N)c1=O	6	4	.	1
C=C1C(=O)O[C@@H]2C[C@@H](C)[C@@H]3C4OC4C(=O)[C@@]3(C)[C@@H](O)[C@H]12 (stereo not given in full)	24	-22	-91*	-1
SMILES	TRPML1 inh	DRD3 agonist	DRD3 antagonist	TRPML1 agonist
CN1CC(C(=O)c2ccc([N+](=O)[O-])cc2)C(c2ccc(Cl)cc2)C1 (stereo not given)	12	-21	-59*	0
CCOC(=O)C1(CCc2ccccc2)CCN(Cc2cccc3c2OCO3)CC1	4	-26	-81*	2
C[C@@H](Cc1ccccc1)N(C)C	.	-4	.	.
CC1CCN(C(CC(=O)c2ccccc2)C(=O)c2ccccc2)CC1 (stereo not given)	-7	-20	-79*	0
CC1OC(O[C@H]2C[C@@H](O)[C@]3(CO)[C@H]4[C@H](O)C[C@]5(C)[C@@H](C6=CC(=O)OC6)CC[C@]5(O)[C@@H]4CC[C@]3(O)C2)C(O)C(O)C1O (stereo not given in full)	.	.	.	-1
N[C@@H](Cc1ccc(Oc2cc(I)c(O)c(I)c2)c(I)c1)C(=O)O	.	-11	.	.
C[C@]12CC[C@H](O)C[C@H]1CC[C@@H]1[C@@H]2CC[C@]2(C)[C@@H](c3ccc(=O)oc3)C[C@H]3O[C@]132	.	8	.	.
Cc1ccsc1C(=O)C1CCCN(Cc2ccn[nH]2)C1 (stereo not given)	-11	-22	-62*	0
Cc1ccsc1C(=O)C1CCCN(Cc2cnn(C)c2)C1 (stereo not given)	30	-14	?	1
CC(C)(C)n1nnnc1C(CCc1ccccc1)N1CCC2(CC1)C(=O)NCN2c1ccccc1 (stereo not given)	.	-15	-68*	0
COc1ccc(OC)c(CN2CCCC(C(=O)c3sccc3C)C2)c1 (stereo not given)	19	-21	-82*	1
OC1(c2ccc(F)cc2)CC2CCC(C1)N2Cc1nnnn1C1CCCC1 (stereo not given)	17	-23	-110*	0
C[N+]1(CCF)[C@@H]2CC[C@H]1CC(OC(=O)C(O)(c1ccccc1)c1ccccc1)C2 (stereo not given in full)	.	2	.	.
CN1CCN(c2ncnc(Cl)c2N)CC1	-14	-8	-1	1
CCCSP(=O)(OCC)SCCC	.	8	.	.
NC1CCc2cc(O)c(O)cc2C1 (stereo not given)	7	141*	59	-1
COC(=O)C1=C(c2cc3ccccc3s2)C[C@@H]2CC[C@H]1N2C(=O)N1CCC(O)CC1	18	0	-6	0
O=C(CN1CCCC1)c1ccccc1	.	.	.	0
O=C1CC(=O)N(c2cccc(Cl)c2)C(=O)N1	-9	-7	-26	0
COc1cccc(O)c1CN1CCCC(C(=O)c2sccc2C)C1 (stereo not given)	8	-16	?	1
CCCCCCCSc1cc(OC)c(CCN(C)C)cc1OC	6	-16	-66*	0
COC(=O)[C@@H]1[C@H]2CC[C@@H](C[C@H]1OC(=O)c1ccccc1)N2C	.	9	.	.
CCN1CCN(c2cn[nH]c(=O)c2Cl)CC1	3	-22	-75*	0
C[C@H](CN1CCOCC1)C(C(=O)N1CCCC1)(c1ccccc1)c1ccccc1	.	-14	.	.
[2H]C([2H])([2H])[C@H](N)Cc1ccccc1	.	7	.	.
CCC(=O)O[C@]1(c2ccccc2)CCN(C)C[C@H]1C	.	-19	.	.
CCCN1CCO[C@@H]2c3cc(O)ccc3OC[C@H]21	-5	146*	28	-1
